{
  "source": "PubChem BioAssay (NCATS)",
  "note": "Results filed as inconclusive are left out. A number with no mark means an inactive call. Activity calls are given as the source filed them. Calls follow the shape of the dose curve; as a rule, active = well fitted inhibition curve with a large enough effect; inconclusive = small, poorly fitted or top-dose-only effect; inactive = flat fitted curve, though single readings scatter. Potency is read from the fitted curve at half-maximal effect.",
  "data": [
    {"test_system": "CP325", "test": "qHTS profiling for inhibitors of Plasmodium falciparum proliferation (AID 504749); also: nearly all actives have a fitted effect of over 60% in size;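 as to activity, negative = inhibition: 0% = DMSO vehicle and full inhibition = artemisinin control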", "details": "P. falciparum in erythrocytes, SYBR Green DNA, 72 h; series mostly up to 28.7 µM; activity, negative = inhibition: at the top concentration", "how_it_was_run": "(§1)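 Three-day growth assay of blood-stage parasites in erythrocytes (0.3% parasitemia, 2.5% hematocrit) at 37 C, 5% CO2, quantified by SYBR Green DNA staining after overnight detergent lysis.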", "units": {"activity, negative = inhibition": "%"}, "values": [
      {"smiles": "CN1CCC[C@@H]1CCO[C@](C)(c1ccccc1)c1ccc(Cl)cc1", "activity, negative = inhibition": -19.5},
      {"smiles": "CN1CCN(c2cc3c(cc2F)c(=O)c(C(=O)O)cn3-c2ccc(F)cc2)CC1", "activity, negative = inhibition": -24.1},
      {"smiles": "CC(C)(C)CC(C)(C)c1ccc(O)c(-n2nc3ccccc3n2)c1", "activity, negative = inhibition": -4.32},
      {"smiles": "O=C(NC1CCN(CCc2c[nH]c3ccccc23)CC1)c1ccccc1", "activity, negative = inhibition": -16.4},
      {"smiles": "CN(Cc1ccc(C(C)(C)C)cc1)Cc1cccc2ccccc12", "activity, negative = inhibition": -3.08},
      {"smiles": "CN1CCN(C2=Nc3ccccc3Sc3ccc(Cl)cc32)CC1", "activity, negative = inhibition": -29.6},
      {"smiles": "CC(C)(Cc1c[nH]c2ccccc12)NCC(O)COc1ccccc1C#N", "note": "(stereo unspecified)", "activity, negative = inhibition": -25.6},
      {"smiles": "COc1ccc(C(Cl)=C(c2ccc(OC)cc2)c2ccc(OC)cc2)cc1", "activity, negative = inhibition": 7.01},
      {"smiles": "O=C(CCN1CCN2CCCC2C1)N1c2ccccc2Sc2ccc(Cl)cc21", "note": "(stereo unspecified)", "activity, negative = inhibition": -12.3},
      {"smiles": "O=C1C(O)=C(O)C(=O)C(O)=C1O", "activity, negative = inhibition": -1.13},
      {"smiles": "O=[N+]([O-])c1cccc(S(=O)(=O)NCCNS(=O)(=O)c2cccc([N+](=O)[O-])c2)c1", "activity, negative = inhibition": -12.9},
      {"smiles": "CC1CCc2c(N3CCC(O)CC3)c(F)cc3c(=O)c(C(=O)O)cn1c23", "note": "(stereo unspecified)", "activity, negative = inhibition": -23.9},
      {"smiles": "COc1ccccc1N1CCN(CCCCNC(=O)c2ccc(-c3ccc(C(C)=O)cc3)cc2)CC1", "activity, negative = inhibition": 20.7},
      {"smiles": "CO[C@]12C[C@@H](COC(=O)c3cncc(Br)c3)CN(C)[C@@H]1Cc1cn(C)c3cccc2c13", "activity, negative = inhibition": -8.07},
      {"smiles": "CN1CCN(CCC(=O)N2c3ccccc3Sc3ccc(C(F)(F)F)cc32)CC1", "activity, negative = inhibition": -14.8},
      {"smiles": "CC[N+](C)(CC)CCOC(=O)C(O)(c1ccccc1)C1CCCCC1", "note": "(stereo unspecified)", "activity, negative = inhibition": -26.4}
    ]},
    {"test_system": "CP329", "test": "qHTS profiling for inhibitors of Plasmodium falciparum proliferation (AID 504749); also: nearly all actives have a fitted effect of over 60% in size;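 as to activity, negative = inhibition: 0% = DMSO vehicle and full inhibition = artemisinin control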", "details": "P. falciparum in erythrocytes, SYBR Green DNA, 72 h; series mostly up to 28.7 µM; activity, negative = inhibition: at the top concentration", "how_it_was_run": "as §1", "values": [
      {"smiles": "CN1CCN(c2cc3c(cc2F)c(=O)c(C(=O)O)cn3-c2ccc(F)cc2)CC1", "activity, negative = inhibition": "-11.8%"},
      {"smiles": "CC(C)(C)CC(C)(C)c1ccc(O)c(-n2nc3ccccc3n2)c1", "activity, negative = inhibition": "2.52%"},
      {"smiles": "Cc1ccc2c(Br)cc(Br)c(O)c2n1", "Potency": "15.1 µM (active)"},
      {"smiles": "O=C(NC1CCN(CCc2c[nH]c3ccccc23)CC1)c1ccccc1", "activity, negative = inhibition": "-8.86%"},
      {"smiles": "CN(Cc1ccc(C(C)(C)C)cc1)Cc1cccc2ccccc12", "activity, negative = inhibition": "7.6%"},
      {"smiles": "CN1CCN(C2=Nc3ccccc3Sc3ccc(Cl)cc32)CC1", "activity, negative = inhibition": "-17.6%"},
      {"smiles": "CN1CCN(c2c(F)cc3c(=O)c(C(=O)O)cn4c3c2SCC4)CC1", "activity, negative = inhibition": "-17.7%"},
      {"smiles": "CCN(CC)CCOC(=O)C1(c2ccccc2)CCCC1", "activity, negative = inhibition": "-29.2%"},
      {"smiles": "C[N+]1(C)CCC(=C(c2ccccc2)c2ccccc2)CC1", "activity, negative = inhibition": "-15.8% [at 12.8 µM]"},
      {"smiles": "COc1ccc(C(Cl)=C(c2ccc(OC)cc2)c2ccc(OC)cc2)cc1", "activity, negative = inhibition": "5.4%"},
      {"smiles": "O=C(CCN1CCN2CCCC2C1)N1c2ccccc2Sc2ccc(Cl)cc21", "note": "(stereo unspecified)", "activity, negative = inhibition": "-7.44%"},
      {"smiles": "O=C1C(O)=C(O)C(=O)C(O)=C1O", "activity, negative = inhibition": "0.481%"},
      {"smiles": "O=[N+]([O-])c1cccc(S(=O)(=O)NCCNS(=O)(=O)c2cccc([N+](=O)[O-])c2)c1", "activity, negative = inhibition": "-25.6%"},
      {"smiles": "CC1CCc2c(N3CCC(O)CC3)c(F)cc3c(=O)c(C(=O)O)cn1c23", "note": "(stereo unspecified)", "activity, negative = inhibition": "-19.3%"},
      {"smiles": "Oc1c(Cl)cc(Cl)c(Cl)c1Cc1c(O)c(Cl)cc(Cl)c1Cl", "Potency": "13.5 µM (active)"},
      {"smiles": "CN(C)CCOC(c1ccc(Cl)cc1)c1ccccn1", "note": "(stereo unspecified)", "activity, negative = inhibition": "-24.3%"},
      {"smiles": "COc1ccccc1N1CCN(CCCCNC(=O)c2ccc(-c3ccc(C(C)=O)cc3)cc2)CC1", "activity, negative = inhibition": "0.333%"},
      {"smiles": "CO[C@]12C[C@@H](COC(=O)c3cncc(Br)c3)CN(C)[C@@H]1Cc1cn(C)c3cccc2c13", "activity, negative = inhibition": "-13.7%"},
      {"smiles": "CN1CCN(CCC(=O)N2c3ccccc3Sc3ccc(C(F)(F)F)cc32)CC1", "activity, negative = inhibition": "-4.28%"},
      {"smiles": "CC(C)[N+](C)(C)CC(O)COc1cccc2ccccc12", "note": "(stereo unspecified)", "activity, negative = inhibition": "-27.9%"},
      {"smiles": "CN(C)CCN1C(=O)c2ccccc2N(C)c2ccccc21", "activity, negative = inhibition": "-25%"},
      {"smiles": "CC[N+](C)(CC)CCOC(=O)C(O)(c1ccccc1)C1CCCCC1", "note": "(stereo unspecified)", "activity, negative = inhibition": "-20.7%"}
    ]},
    {"test_system": "CP335", "test": "qHTS profiling for inhibitors of Plasmodium falciparum proliferation (AID 504749); also: nearly all actives have a fitted effect of over 60% in size;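 as to activity, negative = inhibition: 0% = DMSO vehicle and full inhibition = artemisinin control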", "details": "P. falciparum in erythrocytes, SYBR Green DNA, 72 h; series mostly up to 28.7 µM; activity, negative = inhibition: at the top concentration", "how_it_was_run": "as §1", "units": {"activity, negative = inhibition": "%"}, "values": [
      {"smiles": "CCCCCN=C(N)N/N=C/c1c[nH]c2ccc(OC)cc12", "Potency": "6.01 µM (active)"},
      {"smiles": "Cc1ncc(CO)c(C=O)c1O", "activity, negative = inhibition": 5.28},
      {"smiles": "CN1CCc2cccc3c2[C@H]1Cc1ccc(O)c(O)c1-3", "Potency": "3.79 µM (active)"},
      {"smiles": "NC(N)=NN=C(/C=C/c1ccc([N+](=O)[O-])o1)/C=C/c1ccc([N+](=O)[O-])o1", "Potency": "4.78 µM (active)"},
      {"smiles": "O=C1C(O)=C(O)C(=O)C(O)=C1O", "activity, negative = inhibition": -11.4},
      {"smiles": "COc1ccccc1N1CCN(CCCCNC(=O)c2ccc(-c3ccc(C(C)=O)cc3)cc2)CC1", "activity, negative = inhibition": -1.48},
      {"smiles": "CC(C)(C)NC[C@H](O)COc1nsnc1N1CCOCC1", "Potency": "8.49 µM (active)"},
      {"smiles": "CC(C)[N+](C)(C)CC(O)COc1cccc2ccccc12", "note": "(stereo unspecified)", "Potency": "9.53 µM (active)"}
    ]},
    {"test_system": "DFO2036", "test": "qHTS profiling for inhibitors of Plasmodium falciparum proliferation (AID 504749); also: nearly all actives have a fitted effect of over 60% in size;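 as to activity, negative = inhibition: 0% = DMSO vehicle and full inhibition = artemisinin control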", "details": "P. falciparum in erythrocytes, SYBR Green DNA, 72 h; series mostly up to 28.7 µM; activity, negative = inhibition: at the top concentration", "how_it_was_run": "as §1", "values": [
      {"smiles": "CN1CCC[C@@H]1CCO[C@](C)(c1ccccc1)c1ccc(Cl)cc1", "activity, negative = inhibition": "-19.8%"},
      {"smiles": "Cc1ccc2c(Br)cc(Br)c(O)c2n1", "Potency": "10 µM (active)"},
      {"smiles": "CCCCCN=C(N)N/N=C/c1c[nH]c2ccc(OC)cc12", "Potency": "5.01 µM (active)"},
      {"smiles": "O=C(NC1CCN(CCc2c[nH]c3ccccc23)CC1)c1ccccc1", "activity, negative = inhibition": "-24%"},
      {"smiles": "Cc1ncc(CO)c(C=O)c1O", "activity, negative = inhibition": "-11.9%"},
      {"smiles": "CN(Cc1ccc(C(C)(C)C)cc1)Cc1cccc2ccccc12", "activity, negative = inhibition": "-4.95%"},
      {"smiles": "CN1CCN(C2=Nc3ccccc3Sc3ccc(Cl)cc32)CC1", "activity, negative = inhibition": "-15.6%"},
      {"smiles": "CCN(CC)CCOC(=O)C1(c2ccccc2)CCCC1", "activity, negative = inhibition": "-72.2%"},
      {"smiles": "C[N+]1(C)CCC(=C(c2ccccc2)c2ccccc2)CC1", "activity, negative = inhibition": "-12.9% [at 12.8 µM]"},
      {"smiles": "CC(=O)O[C@H]1C[C@@H]2CC[C@@H]3[C@H](CC[C@@]4(C)[C@H]3C[C@H]([N+]3(C)CCCCC3)[C@@H]4OC(C)=O)[C@@]2(C)C[C@@H]1N1CCCCC1", "activity, negative = inhibition": "-28.1%"},
      {"smiles": "NC(N)=NN=C(/C=C/c1ccc([N+](=O)[O-])o1)/C=C/c1ccc([N+](=O)[O-])o1", "Potency": "11.2 µM (active)"},
      {"smiles": "Clc1cccc(C(c2ccc3nc[nH]c3c2)n2ccnc2)c1", "note": "(stereo unspecified)", "Potency": "10 µM (active)"},
      {"smiles": "COc1ccc(C(Cl)=C(c2ccc(OC)cc2)c2ccc(OC)cc2)cc1", "Potency": "17.8 µM (active)"},
      {"smiles": "O=C(CCN1CCN2CCCC2C1)N1c2ccccc2Sc2ccc(Cl)cc21", "note": "(stereo unspecified)", "activity, negative = inhibition": "-19%"},
      {"smiles": "O=C1C(O)=C(O)C(=O)C(O)=C1O", "activity, negative = inhibition": "20.9%"},
      {"smiles": "O=[N+]([O-])c1cccc(S(=O)(=O)NCCNS(=O)(=O)c2cccc([N+](=O)[O-])c2)c1", "activity, negative = inhibition": "-23.7%"},
      {"smiles": "CN(C)CCOC(c1ccc(Cl)cc1)c1ccccn1", "note": "(stereo unspecified)", "activity, negative = inhibition": "-24.3%"},
      {"smiles": "COc1ccccc1N1CCN(CCCCNC(=O)c2ccc(-c3ccc(C(C)=O)cc3)cc2)CC1", "activity, negative = inhibition": "13%"},
      {"smiles": "CN1CCN(CCC(=O)N2c3ccccc3Sc3ccc(C(F)(F)F)cc32)CC1", "activity, negative = inhibition": "-16.4%"},
      {"smiles": "CC(C)(C)NC[C@H](O)COc1nsnc1N1CCOCC1", "Potency": "6.31 µM (active)"}
    ]}
  ]
}
